Among the data in PubChem BioAssay (EPA / NIEHS) are outcome and AC50 values, retold here.

As a reminder, the AC50 is the midpoint of the concentration-response curve, whichever way the signal moves.

Activity calls are given as the source filed them. The calls were made as follows: active = hit-call score of the fitted dose curve at least 0.9, where 1 is the maximum; inactive = score below 0.9.

Read-out in this test: Interleukin 6 Receptor (IL6R), IL6R (gene 3570)
The test can be described thus: LTEA_HepaRG_IL6R: Life Technologies and Expression Analysis (LTEA) Assay for Interleukin 6 Receptor (IL6R) using HepaRG (AID 2283510).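 As to AC50: TaqMan qRT-PCR signal normalized to ACTB GAPDH and POLR2A housekeeping genes.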 Conditions: mRNA level, 48 h; actives raise or lower the signal. The protocol: LTEA_HepaRG is a cell based, multiplexed-readout assay that uses HepaRG, a human liver cell line, with measurements taken at 48 hours after chemical dosing on a 96-well plate.LTEA_HepaRG_IL6R is one of 102 assay component(s) measured in the LTEA HepaRG cell culture assay. It is a marker of Inflammation.Data from the assay component LTEA_HepaRG_IL6R was analyzed into 1 endpoint. This assay endpoint, LTEA_HepaRG_IL6R, was analyzed with bidirectional fitting relative to DMSO as the negative control and baseline of activity. Using a type of inducible reporter, measures of mRNA induction for gain or loss-of-signal activity can be used to understand regulation of transcription factor activity. To generalize the intended target to other relatable targets, this assay endpoint is annotated to the cytokine receptor intended target family, where the subfamily is JAK-STAT cytokine receptor.
A total of 1060 chemcials from the ToxCast library were tested in eight-point concentration-response experiments. Cell culture and cytotoxicity assays were conducted at Thermo Fisher Scientific's Custom Services facility (Madison, WI). A single lot of human HepaRG cells (Thermo Fisher Scientific, Frederick, MD) was used for the cell culture experiments. 96-well format collagen type I coated plates of human HepaRG cells were prepared using established methods. Briefly, cryopreserved HepaRG cells were thawed, plated at a density of approximately 100,000 cells/well in HepaRG Thaw, Plate, and General Purpose media (HPRG770, Thermo Fisher Scientific), and incubated for 48 hours. 0.5% DMSO was selected as vehicle control to balance the requisite need of DMSO in HepaRG cultures to maintain differentiation (for example, baseline metabolism, proportions of hepatocytes vs. cholangiocytes), while enabling further hepatic receptor pathway activation (for example, PXR and CAR) in response to chemical exposure. 48 hours after plating, the culture medium was replaced with HepaRG Serum-Free Incudtion Media. Cells were exposed to each test chemical in duplicate and maintained in CO2 incubators for another 48 hours. Chemical plates were thawed to room temperature and 200x concentrations of treatment groups were prepared. 8-point conentration-reponse curves were made with the highest exposure at 100 uM, followed by half-log dilutions, all in 0.5% DMSO. Each test plate contained variouse controls, induction positive controls (1mM phenobarbital), cytotoxicity positive controls ([…] aflatoxin B1), vehicle controls (0.5% DMSO), and total lysis controls (0.5% DMSO). Cell morphology images were taken using an Essen IncuCyte FLR automated microscope, with six 96-well plates imaged in about 24 minutes. Images were captured and exported and JPEG files. Spent culture media was transfered to black-well plates for the LDH assay, and remaining media was sorted at -80 C for later use. Cells were treated with RLT buffer and frozen until shipped for gene expression analysis. Total RNA was isolated from the cell suspension in 75 uL of Buffer RLT (Qiagen, Germantown, MD 20874) by Quintiles/Expression Analysis (Durham, NC) using a custom isolation procedure. Total RNA from each plate well was transferred to a preamplification plate. Fluidigm's 96.96 Dynamic ArrayTM (Fluidigm, Amsterdam, the Netherlands) technology was used for gene expression analyses by quantitative reverse transcription polymerase chain reaction (qRT-PCR, performed by Quintiles/Expression Analysis, Durham, NC)89. Standard TaqManTM Assays (Applied Biosystems/ThermoFisher Scientific, Foster City, CA) were used to assess the expression of 93 genes selected based on their selectivity and sensitivity to important hepatic receptors known to be modulated by environmental chemicals; importance in human hepatocyte functionality; and hepatotoxicity. […]
Turning to `O=S(=O)(O)c1ccc(N=Nc2c(O)ccc3cc(S(=O)(=O)O)ccc23)cc1`, the outcome was inactive.

As to `OC(Cn1cncn1)(Cn1cncn1)c1ccc(F)cc1F`, the result was inactive.

With `CCCCCOC(C)=O`, the result was inactive.

On to `CCCCCCCC/C=C\CCCCCCCC(=O)OC[C@@H](O)[C@H]1OC[C@H](O)[C@H]1O`, for which the compound was called inactive.

On to `O=C1CN(N=Cc2ccc([N+](=O)[O-])o2)C(=O)N1`, for which the call was inactive.

For the compound `O=C(O)c1cccc(C[C@@H]2COc3ccc(OCc4nc5cc(F)ccc5s4)cc3[C@@H]2O)c1`, the concentration at half-maximal activity (AC50) was 50 µM (active).

Consider `OC(CCl)CCl`, for which the result was inactive.

As to `CCCCN1C(=O)[C@@H]([C@H](O)C2CCCCC2)NC(=O)C12CCN(Cc1ccc(Oc3ccc(C(=O)O)cc3)cc1)CC2`, the AC50 is 2.65 µM (active).

Consider `NC(=O)NN=Cc1ccc([N+](=O)[O-])o1`, for which the compound was classed as inactive.

Turning to `OCC(CO)(CO)CO`, the compound was called inactive.

With `CCCCCCCCCCCCCCO`, the compound was called inactive.

As to `CCCC(CCC)C(=O)O`, the compound was called inactive.

Regarding `CCCCCCCC1CCC(=O)O1` (stereo not given), the result was inactive.

Consider `NC(=O)N1c2ccccc2C=Cc2ccccc21`, for which the outcome was inactive.

As to `Cn1cc[nH]c1=S`, the call was inactive.

Take `C[C@]12C=CC(=O)C=C1CC[C@H]1[C@@H]3C[C@@H](O)[C@](O)(C(=O)CO)[C@@]3(C)C[C@H](O)[C@@]12F`: the call was inactive.

For the compound `CCCOc1ccc(S(=O)(=O)N2CCN(CC)CC2)cc1-c1nc2c(CC)n(Cc3ccccn3)nc2c(=O)[nH]1`, the result was inactive.

As for `Cc1ccc(S(=O)(=O)NC(=O)NN2CCCCCC2)cc1`, the outcome was inactive.

For `CCc1ccc(O)c(C(C)(C)C)c1`, the compound was classed as inactive.

As to `O=C(O)[C@H](O)[C@@H](O)C(=O)O`, the result was inactive.

With `O=c1[nH]cnc2c1ncn2[C@H]1CC[C@@H](CO)O1`, the result was inactive.

As for `COc1cc(C(C)C)c2c(c1)S(=O)(=O)N(COc1cc(=O)n3cccc(OCCN4CCCCC4)c3n1)C2=O`, the concentration at half-maximal activity (AC50) is 12.5 µM (active).

In the case of `OC[C@H]1O[C@@H]2O[C@H]3[C@H](O)[C@@H](O)[C@@H](O[C@H]4[C@H](O)[C@@H](O)[C@@H](O[C@H]5[C@H](O)[C@@H](O)[C@@H](O[C@H]6[C@H](O)[C@@H](O)[C@@H](O[C@H]7[C@H](O)[C@@H](O)[C@@H](O[C@H]1[C@H](O)[C@H]2O)O[C@@H]7CO)O[C@@H]6CO)O[C@@H]5CO)O[C@@H]4CO)O[C@@H]3CO`, the compound was called inactive.

For the compound `CC(C)c1nnc2ccc(-c3ocnc3-c3cc(F)ccc3F)cn12`, the compound was classed as inactive.

Consider `C[C@@H](Oc1ccc(CNC(=O)c2cccnc2Oc2ccc3c(c2)OCO3)c(F)c1)C(=O)O`, for which the compound was called inactive.

As to `c1ccc(C(O[C@@H]2CCCN(CCc3ccc4c(c3)OCO4)C2)c2ccccc2)cc1`, the compound was called inactive.

As for `CC(C)C(=O)Nc1ccc([N+](=O)[O-])c(C(F)(F)F)c1`, the outcome was inactive.

`CCCCCCCCCC`: the call was inactive.

Turning to `Cc1nccn1-c1ccc(Sc2cccc(C3(C(N)=O)CCOCC3)c2)cc1`, the half-maximal activity concentration (AC50) is 13.1 µM (active).

For `COS(C)(=O)=O`, the compound was classed as inactive.

As to `CC(C)CCCCCCOC(=O)C1CCCCC1C(=O)OCCCCCCC(C)C` (stereo not given), the compound was classed as inactive.

For `CCCCOC(=O)c1ccccc1`, the compound was called inactive.

As to `CC1(C)C(=O)N(Cl)C(=O)N1Cl`, the compound was classed as inactive.

On to `CCCCCCCCCCCCCCCCOS(=O)(=O)O`, for which the compound was called inactive.

`CNC(C)=O`: the call was inactive.

Consider `O=C(O)c1cccc(C(=O)O)c1`, for which the compound was classed as inactive.

For the compound `CCCCCCCCN(C)C`, the compound was classed as inactive.

As for `c1ccc2cc3ccccc3cc2c1`, the outcome was inactive.

On to `c1ccc2c(c1)-c1cccc3c1c-2cc1ccccc13`, for which the AC50 is 11.1 µM (active).

Regarding `COc1cc2c(c(OC)c1OC)-c1ccc(OC)c(=O)cc1[C@@H](NC(C)=O)CC2`, the concentration at half-maximal activity (AC50) is 0.432 µM (active).
